Bioassay records as filed in PubChem BioAssay.
Lassa entry inh: qHTS for Inhibitors of binding or entry into cells for Lassa Virus; Lassa virus pseudotype entry inhibition, cell reporter; Potency, µM (highest dose often 37.9 µM), hits mostly inhibitors; hit rate 1.2% among 300,000; calls by dose curve; tested in HEK293 cells; further: nearly all actives have a fitted effect of over 50% in size
Shiga toxin inh: A qHTS for Small Molecule Inhibitors of Shiga Toxin; hit rate 9.2% among 290,000; Vero cells, Shiga toxin protein synthesis inhibition reporter; inhibition, % at 38.7 µM; in the data active means inhibition mostly above about 28%, no sharp cut-off; inactive means mostly below about 43%
Cycloheximide cs: Cycloheximide Counterscreen for Small Molecule Inhibitors of Shiga Toxin. cell reporter, cycloheximide protein synthesis inhibition counterscreen. hit rate 12% among 300,000. max response, %; in the data active means max response mostly above about 13%, no sharp cut-off; inactive means mostly below about 14%; further: read at 38.3 µM for the half of the compounds with a filed dose
Marburg entry inh: qHTS for inhibitors of binding or entry into cells for Marburg Virus. Potency, µM (top dose mostly 37.8 µM), hits mostly inhibitors. AID 540276, 2011. hit rate 1.8% among 300,000. Marburg virus pseudotyped entry inhibition, cell reporter; calls by dose curve; tested in HEK293 cells
Large screens that a line does not name were inactive. An excerpt weighted towards active compounds, which were near 12% of everything screened.

C#CCNC(=O)C1=C[C@@H](c2coc3ccccc3c2=O)C[C@@H](OCc2ccc(CO)cc2)O1	none (no result: Lassa entry inh, Marburg entry inh)
O=C1N=C2CCCCC2=C1c1sc(N[S+](=O)([O-])C2CCCCC2)nc1O	none (no result: Lassa entry inh, Shiga toxin inh, Cycloheximide cs)
O=S(=O)(NCCc1csc2nc(-c3ccc(F)cc3)nn12)c1ccc(Br)cc1	none (no result: Shiga toxin inh, Cycloheximide cs, Marburg entry inh)
Cc1ccc(-n2nc(C)c3c(C)cc(=O)[nH]c32)cc1	Lassa entry inh inconclusive, Cycloheximide cs 21
Cc1ccc(-n2nc3ccc(NC(=O)c4ccc5c(c4)OCO5)cc3n2)cc1	none
Cc1ccc(C(=O)N/N=C/c2ccc(-c3cccc(Cl)c3)o2)cn1	Marburg entry inh inconclusive
Cc1ccc(CN2C(=O)c3ccccc3CC2(C)C(=O)NC2CCCCC2)cc1 (stereo not given)	none (no result: Lassa entry inh, Shiga toxin inh, Cycloheximide cs)
CCOC(=O)c1cnc2oc3ccccc3n2c1=O	Cycloheximide cs 57.6 (no result: Shiga toxin inh)
COc1ccc(C(=O)N=c2sc3cc(Cl)ccc3n2C)cc1	none (no result: Shiga toxin inh, Cycloheximide cs, Marburg entry inh)
CC(=O)Nc1cccc(OCC(=O)Nc2cccc(S(=O)(=O)N3CCCC3)c2)c1	none (no result: Shiga toxin inh, Cycloheximide cs)
CSc1ncc(Cl)c(C(=O)Nc2nnc(SC/C=C/c3ccccc3)s2)n1	none
Cc1ccc(N=Cc2cc(Cc3ccccc3Cl)cc([N+](=O)[O-])c2O)c(O)c1	Cycloheximide cs 30.5
N=C1S/C(=C\c2ccccc2F)C(=O)N1c1ccc(F)cc1	none
COc1cc(NC(=O)Cn2ncc(Cl)c(Cl)c2=O)c(C)cc1[N+](=O)[O-]	Lassa entry inh inconclusive, Marburg entry inh 7.08µM
O=C(Nc1n[nH]c(=S)s1)c1ccc2ccccc2c1	Shiga toxin inh 69, Cycloheximide cs 34
COc1ccc(C2/C=C\CN(C(=O)Nc3ccccc3)CC(=O)N2Cc2ccc(F)cc2)cc1 (stereo not given)	none (no result: Lassa entry inh, Marburg entry inh)
Fc1ccccc1Nc1nc(Cl)nc(Cl)n1	none
C/C(=N\n1cnnc1)c1ccc(C#N)cc1	none (no result: Lassa entry inh, Marburg entry inh)
C/C(=N/NC(=O)c1ccccc1)C1=C(O)CC(C)(C)CC1=O	none (no result: Lassa entry inh, Marburg entry inh)
CN(C(=O)c1ccc2c(=O)n3c(nc2c1)CCCCC3)c1ccccc1F	Cycloheximide cs 16.9 (no result: Lassa entry inh, Marburg entry inh)
COc1cccc(/C=C/C(=O)OCC(=O)NC2CC2)c1OC	none (no result: Shiga toxin inh, Cycloheximide cs)
COc1ccc(S(=O)(=O)N2CCCc3ccccc32)cc1OC	Shiga toxin inh 55.5, Cycloheximide cs 32.9 (no result: Lassa entry inh, Marburg entry inh)
CCOC(=O)CC(NC(=O)Cn1nnc(-c2ccccc2Cl)n1)c1ccc(OC)cc1 (stereo not given)	none
Cc1ccc(CNC(=O)c2cc(COc3c(F)cccc3F)on2)s1	Lassa entry inh inconclusive
CCCNS(=O)(=O)c1ccc(NC(=O)c2ccccn2)cc1	Lassa entry inh inconclusive, Shiga toxin inh 92, Marburg entry inh inconclusive
Cc1ccc2nc(N/C(=N/S(=O)(=O)c3ccc(F)cc3F)c3ccccc3)sc2c1	Shiga toxin inh 66, Cycloheximide cs 31, Marburg entry inh inconclusive
COc1ccccc1NC(=O)C1=C(C)Nc2nc3ccccc3n2C1c1cccc(OC)c1OC (stereo not given)	none (no result: Shiga toxin inh, Cycloheximide cs)
Cc1ccc2c(CN(C)Cc3ccccc3)cc(=O)oc2c1C	Lassa entry inh inconclusive, Shiga toxin inh 46.1, Cycloheximide cs 43.6, Marburg entry inh inconclusive
CN(C)c1ccc(N/C(N)=N/c2nc(C(F)(F)F)cc(C(F)(F)F)n2)cc1	none (no result: Lassa entry inh, Marburg entry inh)
O=C(COC(=O)Cc1ccccc1F)Nc1ccc2c(c1)OCCO2	Shiga toxin inh 59.0, Cycloheximide cs 33.3
CCCCOc1ccc(C(=O)Nc2nc3c(s2)CC(C)CC3)cc1 (stereo not given)	none (no result: Shiga toxin inh, Cycloheximide cs)
Cc1ccccc1C(=O)Nc1nnc(SCC(=O)NCc2ccco2)s1	Shiga toxin inh 72, Cycloheximide cs 21 (no result: Lassa entry inh, Marburg entry inh)
CN(C)c1ccc(C(=S)N2CCCCCC2)cc1	Lassa entry inh inconclusive
O=C(c1ccc2oc(Cc3ccc(Cl)cc3)nc2c1)N1CC[C@H](O)C1	none
CCN(CC)c1ccc(NC(=O)c2cc(OC)cc(OC)c2)c(C)c1	Lassa entry inh inconclusive, Marburg entry inh inconclusive
COc1ccc(C(=O)Cn2nnc(-c3cccs3)n2)cc1	Shiga toxin inh 91, Cycloheximide cs 63
O=c1/c(=C/c2ccc(O)cc2)sc2n1CCCN=2	Lassa entry inh inconclusive, Shiga toxin inh 104
Cc1occc1C(=O)O/N=C(\N)c1ccc(Cl)cc1	Lassa entry inh inconclusive, Shiga toxin inh 135.9, Cycloheximide cs 66.1, Marburg entry inh inconclusive
Cc1ccc(S(=O)(=O)Oc2ccccc2)cc1	none (no result: Shiga toxin inh, Cycloheximide cs)
O=[N+]([O-])c1ccc(N/N=C/c2cccc(O)c2O)cc1	Cycloheximide cs 27, Marburg entry inh inconclusive (no result: Shiga toxin inh)
CCCC(=O)Nc1ccc(C2C(=O)c3ccccc3C2=O)cc1	Cycloheximide cs 12.1, Marburg entry inh inconclusive
Oc1ccc(Cl)cc1C1=Nc2ccccc2N=C(c2ccco2)C1	none
COc1ccc(NC(=O)/C(Cl)=C(/Cl)S(=O)Cc2ccc(Cl)cc2)cn1 (stereo not given)	Lassa entry inh 3.2µM, Marburg entry inh inconclusive
CC1Oc2ccccc2N(CC(=O)NCc2cccs2)C1=O (stereo not given)	Lassa entry inh inconclusive, Shiga toxin inh 31.4, Cycloheximide cs 18.8
O=C(C1COc2ccccc2O1)N1CCN(c2ccccc2Cl)CC1 (stereo not given)	none
COc1ccc(NC(=O)Cn2nnc(C(=O)NCc3ccccc3)c2N)c(OC)c1	Lassa entry inh inconclusive, Marburg entry inh 8.2µM
Cc1ccc(N=C2NC(=O)/C(=C\c3cccs3)S2)cc1C	Lassa entry inh inconclusive, Shiga toxin inh 72, Cycloheximide cs 28, Marburg entry inh inconclusive
CN(C)C(=O)CSc1nc2ccccc2c(=O)[nH]1	none
C=CCn1c(O)c(/C(C)=N/NC(=S)Nc2ccccc2)c(=O)[nH]c1=O	Shiga toxin inh 60, Cycloheximide cs 27
CC(=O)c1cn(CCOc2ccccc2C)c2ccccc12	none (no result: Lassa entry inh, Marburg entry inh)
CC(=O)c1cccc(NC(=O)c2ccc(Br)o2)c1	Shiga toxin inh 63, Cycloheximide cs 24
O=C(O)c1ccc(S(=O)(=O)N2CCCc3ccccc32)cc1	none (no result: Lassa entry inh, Marburg entry inh)
CC(=O)Nc1ccc(NC(=O)CCn2nnc3ccccc32)cc1	Lassa entry inh inconclusive
Cc1ccc(NC(=O)CCc2ccc(C)o2)cc1	Cycloheximide cs 16 (no result: Shiga toxin inh)
S=C(NC1CCCCC1)N1CCc2[nH]c3ccccc3c2C1	Shiga toxin inh 44.0
CC(=O)N1C(=O)CC(C)N(C(C)=O)c2ccc([N+](=O)[O-])cc21 (stereo not given)	none
c1ccc2cc(OCc3nc4ccccc4[nH]3)ccc2c1	Shiga toxin inh 108, Cycloheximide cs 49, Marburg entry inh inconclusive
Cc1nc2nc(NC(=O)c3ccc(Cl)cc3)[nH]n2c(=O)c1Cc1ccccc1	none (no result: Shiga toxin inh, Cycloheximide cs)
COc1ccccc1Cn1ccn(Cc2c(F)cccc2Cl)c(=O)c1=O	none (no result: Shiga toxin inh, Cycloheximide cs, Marburg entry inh)
CCCc1nc2c(=O)n(C)c(=O)nc-2n(C)n1	Lassa entry inh 1µM, Marburg entry inh inconclusive
CC(=O)NCCCNS(=O)(=O)c1ccc(C)cc1	none
COc1ccc(NC(=O)c2noc3c2CCC3)cc1	Lassa entry inh inconclusive, Shiga toxin inh 65.3, Cycloheximide cs 34.8, Marburg entry inh inconclusive
COc1ccc(NC(=S)Nc2ncccc2C)cc1OC	Lassa entry inh inconclusive, Shiga toxin inh 76, Cycloheximide cs 46
CCc1nc2cc(Cl)c(Cl)cc2[nH]1	Cycloheximide cs 10.7
CCC(=O)N1c2ccc(S(=O)(=O)NC3CCCCC3)cc2CC1C (stereo not given)	Cycloheximide cs 30.6 (no result: Lassa entry inh, Marburg entry inh)
CC(CCc1ccccc1)NC(=O)c1ccc(NC(=O)c2ccccc2)cc1 (stereo not given)	Lassa entry inh inconclusive, Marburg entry inh inconclusive
C[C@H](NC(=O)[C@@H](Cc1c[nH]c2ccccc12)NC(=O)[C@@H](N)Cc1cnc[nH]1)C(=O)N[C@@H](Cc1c[nH]c2ccccc12)C(=O)N[C@H](Cc1ccccc1)C(=O)N[C@@H](CCCCN)C(N)=O	none (no result: Lassa entry inh, Marburg entry inh)
COc1ccccc1OC(C)C(=O)Nc1ccccc1C(=O)NCc1cccnc1 (stereo not given)	none (no result: Lassa entry inh)
